High-throughput results: PubChem, National Center for Advancing Translational Sciences (NCATS)
Marburg entry inh: inhibitors of Marburg virus binding or cell entry. Marburg virus pseudotyped entry inhibition, cell reporter. AID 540276. Potency, µM (titrated, usually from 37.8 µM), most hits filed as inhibitors. 300,000 tested, 1.8% active; calls by dose curve; tested in HEK293 cells
FMDV antiviral: antivirals against foot and mouth disease virus; AID 1159524; Potency, µM (titrated, usually from 57.9 µM), most hits filed as inhibitors; FMDV antiviral cell-based qHTS; 410,000 tested, 1.2% active; calls by dose curve; tested in HEK293T cells; further: read-out not given here; nearly all actives have a fitted effect of over 45% in size
Shiga inhibitor: blocks Shiga toxin action in Vero cells; 290,000 tested, 9.2% active; inhibition, % at 38.7 µM; Vero cells, Shiga toxin protein synthesis inhibition reporter; in the data active means inhibition mostly above about 28%, no sharp cut-off; inactive means mostly below about 43%
HCV inh: HCV inhibition. 340,000 tested, 3.4% active. AID 651820. Potency, µM (series often up to 41.8 µM), hits mostly inhibitors. Huh7.5.1 HCVcc-Cre infection, luciferase reporter, 44 h; active means well fitted inhibition curve with a large enough effect; inconclusive means small, poorly fitted or top-dose-only effect, or another doubt; inactive means no such curve, though single readings can be large or run the other way
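Infectious HCVcc-Cre (~0.5 moi) was added to cells just after compound, with cells seeded 4 h earlier at 1,000 per well. Luciferase activity after 44 h culture reported infection; substrate was incubated 15 min at room temperature before reading.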
Lassa entry inh: inhibitors of Lassa virus binding or cell entry. Lassa virus pseudotype entry inhibition, cell reporter. Potency, µM (series often up to 37.9 µM), most hits filed as inhibitors. 300,000 tested, 1.2% active; calls by dose curve; tested in HEK293 cells; further: nearly all actives have a fitted effect of over 50% in size
Cycloheximide cs: counter-screen for Shiga toxin inhibitors: cycloheximide protein synthesis inhibition; max response, %; AID 2314; cell reporter, cycloheximide protein synthesis inhibition counterscreen; 300,000 tested, 12% active; in the data active means max response mostly above about 13%, no sharp cut-off; inactive means mostly below about 14%; further: read at 38.3 µM for the half of the compounds with a filed dose
Each line names hits and unclear results; the compound was inactive in the other large screens. An excerpt weighted towards active compounds, which were near 13% of everything screened.

O=C(Nc1ccc(N2CCOCC2)cc1)c1ccc2ncsc2c1	Marburg entry inh inconclusive, HCV inh inconclusive, Lassa entry inh inconclusive (no result: Shiga inhibitor, Cycloheximide cs)
Cc1ccccc1CN1C(=O)C(O)(c2c[nH]c3ccccc23)c2cc(Cl)ccc21 (centres undefined)	Marburg entry inh 8.91µM, Lassa entry inh inconclusive (no result: Shiga inhibitor, HCV inh, Cycloheximide cs)
Cc1csc(NC(=O)c2ccncc2)n1	none (no result: Marburg entry inh, Lassa entry inh)
COc1ccc(-c2csc3ncnc(Oc4cccc5ccc(C)nc45)c23)cc1	Marburg entry inh inconclusive, HCV inh inconclusive
Cc1ccc(NC(=O)C(NC2CCCc3ccccc32)c2ccccc2)cc1Cl (centres undefined)	Marburg entry inh inconclusive, Lassa entry inh inconclusive, Cycloheximide cs 26
Cc1nc2c3c4c(sc3n3c(SCC(=O)NCc5ccco5)nnc3n2n1)COC(C)(C)C4	none
Cc1ccccc1COC(=O)c1nn(-c2ccccc2)nc1N	Marburg entry inh inconclusive, Shiga inhibitor 54, Lassa entry inh inconclusive, Cycloheximide cs 32
COCCCNC(=S)Nc1ccc(N2CCCCC2)cc1	Marburg entry inh inconclusive, Shiga inhibitor 84
Cc1ccoc1C(=O)Nc1cccc2ccccc12	Cycloheximide cs 31 (no result: Marburg entry inh, Lassa entry inh)
CCN(CC)C(=O)CSc1nc(O)c(Cc2ccccc2)c(=O)n1-c1ccc(C)cc1	none (no result: Marburg entry inh, Lassa entry inh)
Cc1cccc(N2CCN(C(=O)Cn3c(C)c4cnn(-c5ccccc5)c(=O)c4c3C)CC2)c1C	FMDV antiviral 28µM, Lassa entry inh inconclusive (no result: Shiga inhibitor, HCV inh, Cycloheximide cs)
CSc1ccccc1NC(=O)CN1c2ccccc2CC1C (centres undefined)	HCV inh inconclusive (no result: Marburg entry inh, Lassa entry inh)
CN1CCN(c2ccc([N+](=O)[O-])cc2C(=O)c2ccc(Br)cc2)CC1	Marburg entry inh inconclusive, Lassa entry inh inconclusive
Cc1ccc(-c2cc(NC(=O)c3ccccc3)on2)cc1	Shiga inhibitor 94, Cycloheximide cs 23
CCn1c(SCC(=O)Nc2nc3ccccc3s2)nc2c(c1=O)SC(C)C2 (centres undefined)	Marburg entry inh inconclusive, FMDV antiviral 31.6µM, HCV inh inconclusive
Cc1ccccc1NC(=O)CC1SC(=O)N(c2ccccc2)C1=O (centres undefined)	Shiga inhibitor 64.1, Cycloheximide cs 46.8
COc1cccc2cc(C(=O)Nc3ccc(CC(=O)O)cc3)c(=O)oc12	Marburg entry inh 10µM, FMDV antiviral inconclusive, Lassa entry inh inconclusive (no result: Shiga inhibitor, HCV inh, Cycloheximide cs)
CCC(C(=O)Nc1ccccc1F)n1nc(C)c2c(C)n(-c3ccccc3)nc2c1=O (centres undefined)	none (no result: Marburg entry inh, Lassa entry inh)
COc1ccc(C(=O)NCCCc2ccccc2)cc1OC	Lassa entry inh inconclusive, Cycloheximide cs 14.0 (no result: Shiga inhibitor)
CCOC(=O)C1C(=O)C=C(c2cccs2)CC1c1ccccc1 (centres undefined)	none
Cc1nc2ccc(S(=O)(=O)Nc3cc(-c4nc5cccnc5s4)ccc3C)cc2s1	Shiga inhibitor 85, Cycloheximide cs 75
O=C1COc2ccc3ccccc3c21	Marburg entry inh inconclusive, Cycloheximide cs 16
CSc1nsc(SC)c1C(=O)Nc1ccc(C(C)(C)C)cc1	Marburg entry inh 11.2µM, Shiga inhibitor 53.2
Cc1ccccc1C(=O)N1CCN(c2ccc(NC(=O)c3ccco3)cc2Cl)CC1	Marburg entry inh inconclusive, FMDV antiviral inconclusive, HCV inh 11µM, Lassa entry inh 10µM
CC(C)CNC(=O)c1cc(-c2ccc(Cl)c(Cl)c2)on1	Lassa entry inh inconclusive
Cc1sc2ncnc(Sc3ccccc3C(=O)Nc3ccc(C#N)cc3)c2c1C	Marburg entry inh inconclusive, HCV inh 25.1µM, Lassa entry inh inconclusive
Cn1cc(CN2CCC(C(=O)Nc3cccc(-c4cccc(F)c4)c3)CC2)cn1	HCV inh 10µM (no result: Marburg entry inh, Lassa entry inh)
FC(F)(F)c1cccc(Nc2nc(N3CCCC3)nc(N3CCCC3)n2)c1	Marburg entry inh inconclusive
CN(C)Cc1c(C(=O)N/N=C/c2ccc(-c3ccccc3)cc2)nnn1-c1nonc1N	FMDV antiviral inconclusive (no result: Marburg entry inh, Lassa entry inh)
CCN(CC)CCNC(=O)c1cc2cc(Br)ccc2s1	Marburg entry inh inconclusive, HCV inh 12.6µM
CS(=O)(=O)c1cccc(C(=O)NCc2ccccc2)c1	none (no result: FMDV antiviral)
O=C(Cn1nnc2ccccc21)NCc1ccccc1	Marburg entry inh inconclusive, Shiga inhibitor 64, Lassa entry inh inconclusive, Cycloheximide cs 60
COCCCNC(=O)c1ccc(CS(=O)(=O)c2ccccc2C)o1	none
COCCNC(=O)/C(C#N)=C/c1ccccc1Br	Marburg entry inh inconclusive
COc1ccc(NC(=O)c2cccnc2)c([N+](=O)[O-])c1	HCV inh inconclusive, Lassa entry inh inconclusive
CCOc1ccc(NC(=O)NCCCCc2ccccc2)cc1	none (no result: Marburg entry inh, Lassa entry inh)
Cc1ccc(Cl)cc1NC(=O)CN(C)S(=O)(=O)c1ccc2c(c1)n(C)c(=O)c(=O)n2C	none (no result: Shiga inhibitor, HCV inh, Cycloheximide cs)
COc1ccc(Nc2cc(C)c3cc([N+](=O)[O-])ccc3n2)cc1	HCV inh inconclusive, Cycloheximide cs 11 (no result: Marburg entry inh, Lassa entry inh)
